Hit rate of the full screen: of about 1,200 compounds, about 480 (40%) were called active. So high a share suggests a set chosen from earlier hits. A selection follows. Entries with a potency or affinity are not part of this list. A number with no mark means an inactive call. The rule behind the calls is not given here.

The nature of the assay: viability loss in human hepatoma cells – cell-based, CellTiter-Glo luminescence, cherry-pick, set 2, cytotoxicity control, dose response (AID 743395).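 Note: 0% = neutral control wells and -100% = positive control wells.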 As to conditions: HepG2 viability, CellTiter-Glo ATP luminescence, 72 h; series mostly up to 26 µM; activity change, negative = cytotoxicity: at the top concentration.
For `CN(CC(=O)Nc1ccc(Cl)c(C(F)(F)F)c1)C(=O)CCN1C(=O)C2CCCCC2C1=O` (stereo unspecified), the “activity change, negative = cytotoxicity” value is -13.2%.

As for `CCOC(=O)c1nc(C)sc1-c1ccnn1S(=O)(=O)c1ccccc1C(F)(F)F`, the “activity change, negative = cytotoxicity” value was -0.592%.

For `CC(=O)c1c(C)[nH]c(C(=O)OCC(=O)NCc2ccc(Cl)cc2)c1C`, the “activity change, negative = cytotoxicity” value is -21.3%.

As for `O=C1NCCc2c1[nH]c1ccc([N+](=O)[O-])cc21`, the “activity change, negative = cytotoxicity” value was -20.4%.

For the compound `O=C(CCNC(=O)c1ccco1)Nc1nc(-c2ccccc2)cs1`, the “activity change, negative = cytotoxicity” value was -11.4%.

Consider `COc1cc(/C=C2\SC(=Nc3ccc(Cl)c(C(=O)O)c3)NC2=O)c(Br)c(Br)c1O`, for which the “activity change, negative = cytotoxicity” value is 4.23%.

As for `COc1ccc2c(c1)/C(=C/c1cc(OC)c(OC)c(OC)c1)C(=O)N2`, the “activity change, negative = cytotoxicity” value was -24.9%.

For the compound `Cc1nn(C2CCS(=O)(=O)C2)c2nc(C3CC3)cc(C(=O)Nc3cccc(C#N)c3)c12` (stereo unspecified), the “activity change, negative = cytotoxicity” value is -19.7%.

In the case of `COc1ccc(C#Cc2ccc3c(c2)O[C@H](CN(C)C(=O)Nc2cccc(OC)c2)[C@H](C)CN([C@H](C)CO)S3(=O)=O)cc1`, the “activity change, negative = cytotoxicity” value is -1.04% [at 23.5 µM].

With `COc1ccc(CNCC(=O)Nc2ccccc2-n2cccc2)cc1`, the “activity change, negative = cytotoxicity” value was -13.8%.

`COc1ccc(NC(=O)C(=O)c2cn(CC(=O)N3CCCC3)c3ccccc23)cc1OC`: the “activity change, negative = cytotoxicity” value was -33.5%.

On to `CCCCNC(=O)c1onc(CSc2ccccc2C)c1C(=O)O`, for which the “activity change, negative = cytotoxicity” value is -8.72%.

As for `COc1cccc(C2=CC(c3ccccc3)n3nnnc3N2)c1` (stereo unspecified), the “activity change, negative = cytotoxicity” value was -18.3%.

Turning to `CCOc1cc(N2CCOCC2)c(OCC)cc1NC(=O)CN1C(=O)NC2(CCCCC2)C1=O`, the “activity change, negative = cytotoxicity” value was -3.62%.

In the case of `COCCCN=C1NN=C(c2cc(C)n(Cc3ccccc3Cl)c2C)CS1`, the “activity change, negative = cytotoxicity” value is -14.4%.

With `C[C@H]1CNC(=O)c2c(C(=O)Nc3ccc(CNC(=O)OC(C)(C)C)cc3)ncn21`, the “activity change, negative = cytotoxicity” value was -3.46%.

In the case of `C[C@@H]1CN([C@H](C)CO)S(=O)(=O)c2ccc(C#Cc3cccc(F)c3)cc2O[C@@H]1CN(C)C(=O)NC1CCCCC1`, the “activity change, negative = cytotoxicity” value was -27.1%.

Consider `CC(=O)N(C)C[C@@H]1Oc2cc(C#Cc3ccc(F)cc3)ccc2S(=O)(=O)N([C@H](C)CO)C[C@@H]1C`, for which the “activity change, negative = cytotoxicity” value was -8.91%.

Take `C[C@H](CO)N1C[C@H](C)[C@H](CN(C)C(=O)NC2CCCCC2)Oc2cc(C#Cc3ccc(F)cc3)ccc2S1(=O)=O`: the “activity change, negative = cytotoxicity” value was -7.21%.

Take `C[C@H]1CN([C@@H](C)CO)S(=O)(=O)c2ccc(C#Cc3cccc(F)c3)cc2O[C@H]1CN(C)C(=O)NC1CCCCC1`: the “activity change, negative = cytotoxicity” value is -26.2%.

As for `C[C@H](CO)N1C[C@H](C)[C@H](CN(C)C(=O)NC2CCCC2)Oc2cc(C#Cc3ccc(F)cc3)ccc2S1(=O)=O`, the “activity change, negative = cytotoxicity” value was -13.8%.

On to `C[C@H](CO)N1C[C@H](C)[C@@H](CN(C)C(=O)NC2CCCCC2)Oc2cc(C#Cc3ccc(F)cc3)ccc2S1(=O)=O`, for which the “activity change, negative = cytotoxicity” value is 15.3%.

For the compound `Cc1cccc2c(N=Nc3ccc(S(=O)(=O)Nc4ccc(Cl)cc4)cc3[N+](=O)[O-])c(O)[nH]c12`, the “activity change, negative = cytotoxicity” value was 1.24%.

For `Cc1ccc(-c2nc(CSCC(=O)Nc3cc(C)on3)c(C)o2)cc1`, the “activity change, negative = cytotoxicity” value is -3.4%.

With `COc1ccc(C#Cc2ccc3c(c2)O[C@@H](CN(C)C(=O)Nc2cccc(OC)c2)[C@H](C)CN([C@H](C)CO)S3(=O)=O)cc1`, the “activity change, negative = cytotoxicity” value was -6.6%.

As for `CO[C@@H]1CN(C)C(=O)c2cc(NC(=O)Nc3c(C)noc3C)ccc2OC[C@@H](C)N(C)C[C@@H]1C`, the “activity change, negative = cytotoxicity” value is 4.2%.

Regarding `Cc1cccc(OCCNC(=O)c2ccc(Cl)c(S(=O)(=O)NCc3cccnc3)c2)c1`, the “activity change, negative = cytotoxicity” value was -31.4%.

`Cc1ccc(S(=O)(=O)NCc2ccccc2)cc1C(=O)N1CC(C)CC(C)C1` (stereo unspecified): the “activity change, negative = cytotoxicity” value was -7.82%.

Regarding `N=c1sccn1CC(=O)Nc1ccc(S(N)(=O)=O)cc1`, the “activity change, negative = cytotoxicity” value was -16.8%.

Take `COC(=O)C[C@@H]1CC[C@@H]2[C@H](COc3ccc(NC(=O)c4ccc(C(F)(F)F)cc4)cc3C(=O)N2C)O1`: the “activity change, negative = cytotoxicity” value was -19.6%.

As for `O=C(CN(Cc1ccccc1)S(=O)(=O)c1ccc(F)cc1)NCc1cccnc1`, the “activity change, negative = cytotoxicity” value was -16.4%.

For the compound `NS(=O)(=O)c1ccc(CNc2ccc3ccccc3n2)cc1`, the “activity change, negative = cytotoxicity” value was 1.62%.

For `COC(=O)c1ccsc1NC(=O)c1ccccc1`, the “activity change, negative = cytotoxicity” value was -17.6%.

Take `CCN(C(=O)COC(=O)c1cc(-c2ccccc2)nc2c1c(C)nn2-c1ccc(C)cc1)C1CCS(=O)(=O)C1` (stereo unspecified): the “activity change, negative = cytotoxicity” value was -8.63%.

Regarding `CC(C)c1ccc(CN2CCN(S(=O)(=O)c3ccc(Cl)s3)CC2)cc1`, the “activity change, negative = cytotoxicity” value is -4.24%.

For `Cc1cc(C)cc(C(=O)NCC(=O)OCc2cc([N+](=O)[O-])cc3c2OCOC3)c1`, the “activity change, negative = cytotoxicity” value is 17%.

Turning to `CCN(CC)C(=S)SSC(=S)N(CC)CC`, the “activity change, negative = cytotoxicity” value is -4.43%.

Turning to `Cc1cc2c(cc(C(=O)OC(C)C(=O)NCc3ccc(F)cc3)n2C)o1` (stereo unspecified), the “activity change, negative = cytotoxicity” value was -0.125%.

With `CCN(CC)CCn1c2c(c(SCC(=O)Nc3ccc(F)c(F)c3)nc1=O)CCC2`, the “activity change, negative = cytotoxicity” value is -13%.

In the case of `COc1cc(C(=O)OCCc2cc3ccccc3c(=O)o2)cc(OC)c1OC`, the “activity change, negative = cytotoxicity” value was -16.8%.

In the case of `O=C1c2ccccc2C(=O)N1Cc1cnc(N2CCN(c3ccccc3)CC2)s1`, the “activity change, negative = cytotoxicity” value is -32%.

Turning to `CCOC(=O)c1cnc(COc2ccc(OC)cc2)[nH]c1=O`, the “activity change, negative = cytotoxicity” value is -2%.

Consider `S=C(NCCc1ccccc1)Nc1nccs1`, for which the “activity change, negative = cytotoxicity” value was -14.8%.

With `COc1ccc(NS(=O)(=O)c2cc(NC(=O)Cc3c(F)cccc3Cl)ccc2OC)cc1`, the “activity change, negative = cytotoxicity” value is -10.6%.

As to `O=S(=O)(c1ccc(Br)cc1)N1CCCc2ccccc21`, the “activity change, negative = cytotoxicity” value is 4.64%.

Regarding `CC1CN(S(=O)(=O)c2ccc(C(=O)N3CCc4ccccc43)cc2)CC(C)O1` (stereo unspecified), the “activity change, negative = cytotoxicity” value is 5.35%.

For the origin of these results see PubChem BioAssay AID743395 (Broad Institute, 2014).
